Our source for the growth values is PubChem BioAssay (NCI).

Among the test systems are EKVX NSCLC; SN12C renal; ACHN renal; CAKI-1 renal; A498 renal; CCRF-CEM leukemia; MOLT-4 leukemia; SR leukemia; UO-31 renal; TK-10 renal.
What all share (assay): NCI-60 one-dose screen, 48 h (100 = growth as untreated, 0 = no growth, -100 = all killed)
Common to all, as to conditions: 10 µM unless noted

The panel holds about 83,000 compounds, 20% with a hit somewhere; the sample as a whole holds those more often.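 The test compound was applied at a single concentration to cells in 96-well plates for 48 hours, and percent growth was recorded.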 Values without a mark were called inactive. The source made the active and inactive calls. How the source made its calls: active means growth percent below 10; inactive means the rest.

Regarding `CCOc1cc(-c2ccc[nH]2)[nH]c1/C=C1\N=C(C)C(C(=O)OC)=C1C`, the growth with EKVX NSCLC is -50.3% (active); with SN12C renal, -75.8% (active); in the assay with ACHN renal it was -76.8% (active); in the assay with CAKI-1 renal, -49.2% (active); in the assay with A498 renal, -74% (active); with CCRF-CEM leukemia, -37.8% (active). The growth is -53.8% (active) in the assay on MOLT-4 leukemia and -45.5% (active) in the assay on SR leukemia.

`Cc1nn(-c2ccccc2)c2nc(Cl)c(/C=C/C(=O)c3ccccc3)c(-c3ccccc3)c12`: the growth in the assay on EKVX NSCLC was 107%; in the assay on UO-31 renal, 82.4%; with TK-10 renal, 121%; with ACHN renal it was 104%; in the assay with CAKI-1 renal, 97.8%; in the assay on A498 renal, 112%.

Consider `CC[C@]1(O)CC2CN(CCc3c([nH]c4ccccc34)[C@@](C(=O)OC)(c3cc4c(cc3OC)N(C)[C@H]3[C@@](O)(C(=O)OC)[C@H](OC(C)=O)[C@]5(CC)C=CCN6CC[C@]43[C@@H]65)C2)C1` (stereo not given in full), for which the growth was 49.6% in the assay on EKVX NSCLC; 18.9% in the assay on UO-31 renal; 62.6% in the assay on TK-10 renal; 21.9% in the assay with ACHN renal; 26.8% with CAKI-1 renal; -15.6% (active) with A498 renal. Moreover, the values for the growth in the assay with CCRF-CEM leukemia, with MOLT-4 leukemia and in the assay with SR leukemia were 10.7%, 16.4% and 10.2%, respectively.

As for `Oc1ccc(Cc2ccc(O)c(C3CC(c4ccc(Cl)cc4)=NN3)c2)cc1C1CC(c2ccc(Cl)cc2)=NN1` (stereo not given), the growth is -6.4% (active) in the assay on EKVX NSCLC; -22.4% (active) with UO-31 renal; 21% in the assay with TK-10 renal; 16.5% in the assay with ACHN renal; -49.4% (active) in the assay with CAKI-1 renal; 33.8% with A498 renal. Further, the growth in the assay with CCRF-CEM leukemia is 8.95% (active); in the assay with MOLT-4 leukemia, -5.34% (active); in the assay with SR leukemia, 3.43% (active).

As to `CN=C(NC)N/N=C(C)\C=N\NC(=NC)NC`, the growth was 101% in the assay on EKVX NSCLC; 83.7% in the assay on UO-31 renal; 127% in the assay on TK-10 renal; 101% in the assay with ACHN renal; 89.1% in the assay on CAKI-1 renal; 96.3% in the assay on A498 renal. Besides, the growth in the assay with CCRF-CEM leukemia was 106%; with MOLT-4 leukemia it was 101%.

Take `C[n+]1c2ccccc2c(NC2CCNCC2)c2[nH]c3ccccc3c21`: the growth was 10.3% in the assay on EKVX NSCLC; 67.3% with UO-31 renal; 29.5% in the assay with TK-10 renal; 71.1% with ACHN renal; 88.8% in the assay with CAKI-1 renal; 51.7% in the assay on A498 renal. Further, the growth was -10.9% (active) in the assay with CCRF-CEM leukemia, -12.8% (active) in the assay with MOLT-4 leukemia and -24.4% (active) in the assay with SR leukemia.

For the molecule `CCC(C)(C)C(=O)O[C@H]1C[C@@H](C)C=C2C=C[C@H](C)[C@H](CC[C@@H]3C[C@@H](O)CC(=O)O3)[C@H]21`, the growth in the assay with EKVX NSCLC is 51.7%; in the assay on UO-31 renal, 52.1%; in the assay on TK-10 renal it was 83.1%; with ACHN renal, 14.7%; in the assay with CAKI-1 renal, -33.5% (active); with A498 renal, -38.8% (active). Also, the growth in the assay on CCRF-CEM leukemia was 62.5%; with MOLT-4 leukemia it was 72.8%.

With `O=C(CSCC(=O)N/N=C/c1ccccc1O)N/N=C\c1ccccc1O`, the growth was 44.8% with EKVX NSCLC; 7.47% (active) in the assay with UO-31 renal; 24.4% with TK-10 renal; 11.9% in the assay with ACHN renal; 11.4% in the assay on CAKI-1 renal; 99.1% in the assay on A498 renal. Besides, the growth is 3.39% (active) with CCRF-CEM leukemia, -4.94% (active) in the assay with MOLT-4 leukemia and 3.96% (active) in the assay with SR leukemia.

As to `COc1ccc(-c2nc3sccn3c2-c2ccnc(S(C)(=O)=O)n2)cc1`, the growth was 79.7% in the assay on EKVX NSCLC; -82% (active) in the assay on UO-31 renal; 117% with TK-10 renal; 74.2% in the assay with ACHN renal; -69% (active) in the assay on CAKI-1 renal; 120% in the assay on A498 renal. In addition, the growth with CCRF-CEM leukemia is 77.8%; in the assay on MOLT-4 leukemia, 87.2%; with SR leukemia, 40.5%.

`Clc1ccccc1[C@@H]1C[C@@H]2Cc3cc(Br)c4ccccc4c3N1O2`: the growth was 70% with EKVX NSCLC; 44.3% in the assay with SN12C renal; 63.6% in the assay on TK-10 renal; 53.5% in the assay with ACHN renal; 40.4% in the assay with CAKI-1 renal; 15.7% in the assay with A498 renal. Moreover, the growth in the assay on MOLT-4 leukemia is 17.2%; with SR leukemia it was 3.11% (active).

For `C=C(C)[C@@H]1C/C=C(/C=O)CC[C@@H]2O[C@@]2(C)CC/C=C(\C)CC1`, the growth with EKVX NSCLC is 69.8%; in the assay with SN12C renal, 116%; in the assay with TK-10 renal, 114%; in the assay on ACHN renal, 100%; in the assay with CAKI-1 renal it was 8.5% (active); in the assay with A498 renal, 124%. Besides, the growth is 137% in the assay on CCRF-CEM leukemia, 133% with MOLT-4 leukemia and 125% with SR leukemia.

`CC(=O)NCCSC(=O)C(=O)SCCNC(C)=O`: the growth in the assay with EKVX NSCLC was 101%; in the assay with UO-31 renal, 95.7%; with TK-10 renal, 128%; in the assay with ACHN renal, 108%; in the assay on CAKI-1 renal, 105%; in the assay with A498 renal, 104%. Also, the growth with CCRF-CEM leukemia is 119%; in the assay with MOLT-4 leukemia it was 112%; with SR leukemia, 114%.

Take `O=C(CCc1nnc2sc(Cc3ccccc3Cl)nn12)c1nc2ccccc2[nH]1`: the growth in the assay with EKVX NSCLC was 91.7%; in the assay with UO-31 renal, 63%; in the assay on TK-10 renal, 144%; in the assay on ACHN renal, 84.7%; in the assay on CAKI-1 renal, 89%; in the assay on A498 renal it was 92.3%. The growth with CCRF-CEM leukemia is 96.1%; in the assay with MOLT-4 leukemia it was 72.9%.

With `Clc1ccc2c(Nc3ccc4oc(NCCN5CCCC5)nc4c3)ccnc2c1`, the growth was 104% in the assay on EKVX NSCLC; 83.7% with SN12C renal; 98.2% in the assay with ACHN renal; 94.1% in the assay on CAKI-1 renal; 90.6% in the assay with A498 renal; 70.2% in the assay on CCRF-CEM leukemia. The growth with MOLT-4 leukemia is 66.6%; in the assay with SR leukemia it was 1.43% (active).

As for `CSC1=Nc2c(c(C)c(-c3ccccc3)n2CCCN2CCCCC2)C2=NC(=O)C[C@H](C)N12`, the growth is 41.9% with EKVX NSCLC; 45.5% in the assay with SN12C renal; 48.7% with TK-10 renal; 66.8% with ACHN renal; 66.9% in the assay with CAKI-1 renal; 20.7% in the assay with CCRF-CEM leukemia. Also, the growth with MOLT-4 leukemia was 67.6%; with SR leukemia, 2.43% (active).
